Most compounds without a hit are left out; they make up all but 1.5% or so of the library.
PI4K2A inh: PI4K2A (human) kinase inhibition; purified PI4K2A, ADP-Glo luminescence, 1 h; stronger effect = lower value; 420,000 compounds, 0.13% hits; activity change, negative = inhibition, % at 76.9 µM; in the data active means activity change below about -50%; inconclusive means mostly about -30% to -49%;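 further: -100% = wells without enzyme as full effect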
Target sequence (Q9BTU6 whole entry, looked up): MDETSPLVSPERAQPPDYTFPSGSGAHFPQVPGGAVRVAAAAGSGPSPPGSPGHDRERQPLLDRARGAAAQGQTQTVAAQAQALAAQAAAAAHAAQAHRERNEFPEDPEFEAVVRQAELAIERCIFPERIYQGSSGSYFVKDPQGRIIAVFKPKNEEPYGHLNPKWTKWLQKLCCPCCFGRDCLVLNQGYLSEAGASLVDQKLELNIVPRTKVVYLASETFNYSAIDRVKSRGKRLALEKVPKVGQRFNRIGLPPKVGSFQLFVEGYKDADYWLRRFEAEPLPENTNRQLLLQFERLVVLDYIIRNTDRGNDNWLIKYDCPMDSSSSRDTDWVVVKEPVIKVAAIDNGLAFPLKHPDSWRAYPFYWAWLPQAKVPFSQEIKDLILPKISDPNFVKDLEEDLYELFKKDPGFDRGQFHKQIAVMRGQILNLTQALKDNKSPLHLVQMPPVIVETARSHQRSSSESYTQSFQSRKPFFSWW
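Compounds are screened against recombinant PI4K2A using PI as substrate and ATP, the latter dispensed at 300 microM. Reactions run one hour at ambient temperature before ADP-Glo detection; full inhibition defined by wells lacking enzyme.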
GALK inh: inhibitors of human galactokinase. P51570. Purified GALK, Kinase-Glo residual ATP luminescence. Potency, µM (titrated, usually from 57.5 µM), without a hit: top-dose activity change, negative = inhibition, hits mostly inhibitors. 270,000 compounds, 0.007% hits; further: potency means the concentration at half of the fitted maximal effect
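Galactose (100 uM) and ATP (35 uM) were turned over by 5 nM GALK for 1 h at RT. Kinase-Glo Plus then converted the remaining ATP into a luminescent signal.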
TrxR1 inh: blocks rat thioredoxin reductase 1; 390,000 compounds, 1% hits; O89049; Potency, µM (top dose mostly 114 µM), without a hit: at the highest dose activity change, negative = inhibition, actives largely listed as inhibitors; recombinant rTrxR1, NADPH fluorescence consumption, selenite substrate; AID 588453; further: potency means the concentration at half of the fitted maximal effect; nearly all actives have a fitted effect of over 65% in size
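Rat TrxR1 (90 nM in the dispensed reagent) was pre-reduced with 400 uM NADPH for 5 min at room temperature, then incubated with compound for 15 min. After 400 uM selenite was added, NADPH fluorescence (Ex 340/Em 450 nm) was followed for 8 min.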
Coupling enz: inhibits coupling enzyme system, counter-screen for aldolase hits; coupling enzyme system counterscreen, AmpLite Red fluorescence; activity change, negative = inhibition, % at 58.2 µM, hits read low; 290,000 compounds, 0.67% hits; AID 2472; in the data active means activity change below about -30%
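Final compound at 57.5 uM, incubated 10 min at RT with coupling enzyme reagent (glyceraldehyde-3-phosphate), then 20 min with substrate and AmpLite Red detection. Fluorescence read at 525/598 nm; tests interference with the coupling assay, not aldolase inhibition.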
Giardia killer: kills Giardia lamblia; Giardia lamblia trophozoite viability; activity change, % at 7.66 µM, hits read low; 340,000 compounds, 0.15% hits; in the data active means activity change below about -80%; inconclusive means between about -30% and that limit;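 further: parasites exposed to compound for two days anaerobically before the ATP read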
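Giardia trophozoites, 100 cells per well, were exposed to compounds for 48 hrs at 37 deg C under anaerobic conditions; viability was then read as ATP content by bioluminescence after 15-30 min at room temperature.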
TrxR1 substrate: rat thioredoxin reductase 1 substrate activity; purified TrxR1 substrate turnover, NADPH consumption readout; AID 588456; Potency, µM (top dose mostly 114 µM), inactives show at the highest dose activity change, negative = substrate turnover; 390,000 compounds, 0.01% hits; further: potency means the concentration at half of the fitted maximal effect; nearly all actives have a fitted effect of over 50% in size
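Rat TrxR1, dispensed at 90 nM, was prereduced with 400 uM NADPH (final) for 5 min at ~22 deg C, then incubated with compound 15 min before 400 uM selenite. A first-read NADPH fluorescence drop versus no-compound background flagged substrates.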
Numbers without * were called inactive; i = inactive; ? = inconclusive; . = no result shown; ! = a repeat was not active; [ ] = another dose, or the depositor's remark. Unless noted, the call rests on the fitted dose curve; in most records, active means well fitted curve in the direction sought with a large enough effect; inconclusive means small, poorly fitted or top-dose-only effect, or another doubt; inactive means no such curve, though single readings can be large; an effect the other way counts as inactive or inconclusive. Unless noted, on the % scale 0 is the no-effect control and ±100 the full control effect.

SMILES	PI4K2A inh	GALK inh	TrxR1 inh	Coupling enz	Giardia killer	TrxR1 substrate
CN1C(=O)c2cc(NS(C)(=O)=O)ccc2OC[C@H]2O[C@@H](CC(=O)NCc3ccc(-c4ccccc4)cc3)CC[C@@H]21	-3.2	.	.	.	.	.
CN1C(=O)/C(=C/C=C2/CCCN2C)N(C)C1=S	-0.9	12.1%	?	-42.4*	-6.2	?
O=C(C[n+]1ccncc1)c1ccc2ccccc2c1	.	.	-8.7%	.	.	2.6%
COc1ccccc1NC(=O)c1nc(S(=O)(=O)Cc2ccccc2)ncc1Cl	4.1	-1.7%	3.55µM*	.	-16.2	-0.1%
O=C(CCS(=O)(=O)c1ccccc1)Nc1ncc([N+](=O)[O-])s1	-1.4	3.6%	?	4.1	-80.7*	-2.4%
Fc1ccc(-c2nc3n(n2)Cc2ccccc2-3)cc1	?	1.9%	22.5%[57.1 µM]	-12.2	-15.9	-4.6%[57.1 µM]
CCOc1ccc2noc3c2c1C(=O)c1ccccc1-3	-4.7	1.6%	19.7%	-45.5*	22.8	3.6%
CCN(CCN(C)Cl)/[N+]([O-])=N/Oc1ccc([N+](=O)[O-])cc1[N+](=O)[O-]	.	.	10µM*	.	.	-3.2%
Oc1ccc(CNc2cccc(F)c2)c2cccnc12	0.9	.	.	.	.	.
O=C1CCC[C@H]2Cc3nc4ccccc4cc3C[C@]23CCCN13	1.5	.	.	.	.	.
Cc1ccc(C2NC(=O)NC3=C2CCc2ccccc23)cc1 (centres undefined)	-8.2	-1.1%	20.1%	-39.9*	-1.7	33.7%
Cn1ncc2c(=S)nc(Cl)[nH]c21	-8.5	.	7.08µM*	.	14.6	-14.1%
CN(CC(=O)O)c1ccc(C=O)cc1	.	.	-10.1%	.	.	-20.2%
C=CCn1c(SCc2nc3ccccc3nc2C)nnc1-c1ccoc1C	-18.5	6.3%	44.7µM*	5.2	4.4	-0.1%
CC(C)CNC(=O)C1Nc2ccc(C(F)(F)F)cc2C2C=CCC12 (centres undefined)	-1.4	.	-14.7%[57.1 µM]	.	-0.8	-2.3%[57.1 µM]
COc1ccc(C(NC(=O)c2ccco2)c2ccc(OC)c(OC)c2)cc1 (centres undefined)	-4.9	-1.0%	17.4%[57.1 µM]	6.3	-2.0	10.4%[57.1 µM]
COc1ccccc1N=Cc1c(C)[nH]n(-c2ccc(C)cc2C)c1=O	3.4	0.6%	19.5%[57.1 µM]	-5.2	-5.3	5.6%[57.1 µM]
COc1ccccc1O	0.9	.	-1.9%	0.2	3.9	2.8%
O=[N+]([O-])c1ccc(Sc2cccc3cccnc23)cc1	-2.6	0.2%	2.8%	-42.0*	-1.6	0.3%
Cn1c(=O)c2[nH]c(-c3ccc(S(=O)(=O)O)cc3)nc2n(C)c1=O	-8.3	.	31.6µM*!	.	-17.2	i
CCNc1ccc2noc3c2c1C(=O)c1ccccc1-3	-21.7	-0.5%	-5.3%[57.1 µM]	-4.9	-0.1	0.5%[57.1 µM]
CC1=C(C(=O)N2CCOCC2)C(c2ccc(O)cc2)NC(=S)N1 (centres undefined)	-2.2	3.1%	-14.8%	0.3	-1.7	-8.0%
COc1ccc(C)cc1NC(=O)CSc1nnc(-c2ccc(C)cc2)o1	-2.5	-1.1%	18.0%	0.3	0.3	5.4%
NS(=O)(=O)c1cccc2cccnc12	5.9	0.8%	14.0%	0.0	7.8	-1.0%
O=C(/C(=C/c1ccc(Cl)cc1)c1nc2ccccc2[nH]1)c1cccs1	-18.5	-4.0%	?	-0.7	-22.2	-10.2%
SMILES	PI4K2A inh	GALK inh	TrxR1 inh	Coupling enz	Giardia killer	TrxR1 substrate
COc1ccc(-c2nc3ccccn3c2Cl)cc1	-51.7*	15.0%	0.8%	-1.8	-24.3	23.3%
O=C(NCc1ccco1)c1ccc([N+](=O)[O-])o1	-7.5	7.9%	-7.4%[57.1 µM]	-4.9	-80.5*	8.5%[57.1 µM]
O=C(O)CCCNc1cc(N2CCN(C(=O)c3ccco3)CC2)c2noc3c2c1C(=O)c1ccccc1-3	?	14.3%	-22.4%	-18.3	1.7	-0.1%
CC#CCN1c2ccccc2[C@]23C[C@@H](C(=O)OC)N(C(=O)c4cccs4)C2=NC(C(=O)OC)=C(C(=O)OC)[C@H]13	.	.	.	0.4	.	.
COc1ccc(N2C(=O)CC(Sc3ncn[nH]3)C2=O)c(OC)c1 (centres undefined)	5.7	1.3%	0.501µM*	-2.5	-1.7	9.0%[57.1 µM]
Cc1occc1C(=O)N/N=C/c1ccc(N(C)C)cc1	-86.6*	?	10.9%[57.1 µM]	-2.0	0.9	6.6%[57.1 µM]
COc1cc(OC)cc(C(=O)NCc2ccc3c(c2)CCN3C(=O)c2ccccc2)c1	-0.6	.	13.3%[57.1 µM]	.	.	4.1%[57.1 µM]
CCOC(=O)c1c(C)[nH]c(O)c1C=Nc1ccccc1	-1.5	0.2%	4.5%[57.1 µM]	-5.8	6.2	4.9%[57.1 µM]
CCCCNC(=O)CS(=O)Cc1nc(-c2cccs2)oc1C (centres undefined)	-2.0	2.7%	6.31µM*	2.1	12.3	5.2%[57.1 µM]
COc1cccc(C2NC(=S)NC3=C2CCc2ccccc23)c1 (centres undefined)	-1.6	0.7%	0.5%	-43.3*	5.9	-1.8%
O=C(Nc1ccc2oc(-c3ccncc3)nc2c1)c1ccccc1	-1.5	1.2%	6.3%[57.1 µM]	0.3	4.6	9.0%[57.1 µM]
Cn1cnnc1SCC(=O)Nc1sc2c(c1C#N)CCCCC2	7.1	1.2%	5.3%	-42.1*	5.7	5.4%
Cc1cc(C)c2sc(NC(=O)c3ccc([N+](=O)[O-])o3)nc2c1	-0.3	.	5.1%[57.1 µM]	-8.8	-81.2*	5.5%[57.1 µM]
O=C(C[n+]1cccc(Br)c1)c1ccc2ccccc2c1	.	.	-20.5%	.	.	-1.8%
Cc1cc(=O)[nH]c2nnc(SCC(=O)Nc3cc(C(F)(F)F)ccc3Cl)n12	-58.1*	.	-7.2%[57.1 µM]	.	.	0.6%[57.1 µM]
COc1ccc2[nH]c(C)c(CCN(Cc3cccs3)C(=S)Nc3cccc(F)c3)c2c1	-4.5	0.1%	-21.2%	-43.1*	-8.2	-0.8%
O=C(O)c1cc(N(Cc2ccccc2O)Cc2ccccc2O)ccc1O	.	.	39.8µM*	-14.8	7.5	1.2%
C=C(CN(C)C)C(=O)c1cc(C)ccc1C	11.2	.	1.78µM*	.	-10.4	9.5%[57.1 µM]
CCCCc1nc2c(c3c1C[C@H](C)OC3)CN(C(=O)Cc1cccs1)CC2	.	.	.	0.9	.	.
Clc1ccc2c(N/N=C/c3cccnc3)ccnc2c1	4.3	9.6%	7.8%[57.1 µM]	1.3	4.1	3.7%[57.1 µM]
COc1ccc(C(CC(=O)Nc2ccc(OC)c(OC)c2)N2Cc3ccccc3C2=O)cc1 (centres undefined)	0.5	.	4.4%[57.1 µM]	.	.	-8.1%[57.1 µM]
CCc1ccccc1NC(=O)c1sc(-n2nc(C)c(Cc3ccccc3)c2C)nc1C	-1.6	.	17.7%	.	.	3.5%
COc1ccc(NC(=O)NC(C)c2c(-n3cccc3)sc3c2CCN(C)C3)c(OC)c1 (centres undefined)	4.6	.	23.1%	.	.	-2.6%
Cc1ccccc1C(=O)N1CCN(c2ccc(NC(=O)c3ccc([N+](=O)[O-])o3)cc2)CC1	-1.3	-0.7%	-7.7%	0.3	-90.5*	-2.9%
